Measurements as given in PubChem BioAssay (EPA / NIEHS).
The source made the active and inactive calls. Rule for the calls: active = hit-call score of the fitted dose curve at least 0.9, where 1 is the maximum; inactive = score below 0.9.

Key:
[1] = read-out: TIMP metallopeptidase inhibitor 2 (TIMP2), TIMP2 (gene 7077); test: BSK_KF3CT_TIMP2: BioMAP Diversity Plus: KF3CT Assay for TIMP metallopeptidase inhibitor 2 (TIMP2) Biomarker Activity (AID 2283071); conditions: primary human keratinocytes with fibroblasts; actives raise or lower the signal
How it was run: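 Keratinocyte–fibroblast co-culture, 24 h exposure; TIMP-2 ELISA, DMSO-normalised bidirectional fit. Parallel SRB (0.1%, TCA-fixed, 560 nm) total-protein staining gauges cytotoxicity.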

[2] = read-out: Transforming growth factor beta 1 (TGFb1), TGFB1 (gene 7040); test: BSK_KF3CT_TGFb1: BioMAP Diversity Plus: KF3CT Assay for Transforming growth factor beta 1 (TGFb1) Biomarker Activity (AID 2283072); conditions: primary human keratinocytes with fibroblasts; actives raise or lower the signal
How it was run: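 Signal changes in either direction, relative to DMSO, define activity here. TGF-b1 is read by ELISA from a human keratinocyte-fibroblast co-culture 24 h post-dose.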

[3] = read-out: Matrix Metallopeptidase 9 (MMP9), MMP9 (gene 4318); test: BSK_KF3CT_MMP9: BioMAP Diversity Plus: KF3CT Assay for Matrix Metallopeptidase 9 (MMP9) Biomarker Activity (AID 2283074); conditions: primary human keratinocytes with fibroblasts; actives raise or lower the signal
How it was run: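 Human keratinocyte and foreskin fibroblast co-culture exposed to chemicals for 24 h; MMP9 biomarker measured by ELISA, bidirectional fitting relative to DMSO; cytotoxicity tracked by SRB total protein staining in parallel cultures.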

[4] = read-out: CD40, CD40 (gene 958); test: BSK_LPS_CD40: BioMAP Diversity Plus: LPS Assay for CD40 Biomarker Activity (AID 2283076); conditions: primary human HUVEC with PBMC; actives raise or lower the signal
How it was run: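 Using a multiplexed primary human co-culture (umbilical vein endothelium plus PBMC), CD40 was read by ELISA 24 h after dosing, with cytotoxicity tracked by sulforhodamine B staining of parallel cultures and activity fitted bidirectionally versus DMSO.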

[5] = read-out: E-selectin (Homo sapiens) (UniProt P16581); test: BSK_LPS_Eselectin: BioMAP Diversity Plus: LPS Assay for Eselectin Biomarker Activity (AID 2283077); conditions: primary human HUVEC with PBMC; actives raise or lower the signal
How it was run: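 Dose chemical onto LPS-driven HUVEC/PBMC co-culture; after 24 h, run ELISA for E-selectin; fit up- and down-going responses relative to DMSO control.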

[6] = read-out: Interleukin-8 (IL8), CXCL8 (gene 3576); test: BSK_LPS_IL8: BioMAP Diversity Plus: LPS Assay for Interleukin-8 (IL8) Biomarker Activity (AID 2283078); conditions: primary human HUVEC with PBMC; actives raise or lower the signal
How it was run: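 In this LPS system, chemical-treated human umbilical vein endothelium/PBMC co-cultures were harvested at 24 h for IL-8 ELISA.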

[7] = BSK_LPS_SRB: Viability Assessment in the BioMAP Diversity Plus: LPS Assay (AID 2283079); conditions: primary human HUVEC with PBMC;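 note: total protein by sulforhodamine B absorbance as a cytotoxicity measure; measured one day after compound addition; fitted in both directions against DMSO so loss or gain of signal counts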
How it was run: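 Cytotoxicity endpoint in human endothelial–PBMC co-culture: 24 h exposure, then SRB (0.1%) staining, 560 nm read.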

[8] = read-out: Interleukin-1 alpha (IL1a), IL1A (gene 3552); test: BSK_LPS_IL1a: BioMAP Diversity Plus: LPS Assay for Interleukin-1 alpha (IL1a) Biomarker Activity (AID 2283080); conditions: primary human HUVEC with PBMC; actives raise or lower the signal
How it was run: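 Primary human HUVEC and PBMC co-culture stimulated with LPS is dosed and harvested at 24 h. Both increases and decreases in ELISA-measured IL-1a are scored relative to DMSO.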

[9] = read-out: Monocyte Chemoattractant Protein-1 (MCP1), CCL2 (gene 6347); test: BSK_LPS_MCP1: BioMAP Diversity Plus: LPS Assay for Monocyte Chemoattractant Protein-1 (MCP1) Biomarker Activity (AID 2283081); conditions: primary human HUVEC with PBMC; actives raise or lower the signal
How it was run: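 Values derive from bidirectional fitting against DMSO of ELISA-measured MCP-1 in a human primary endothelial and mononuclear cell co-culture, 24 h after chemical addition under LPS activation.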

[10] = BSK_LPS_PGE2: BioMAP Diversity Plus: LPS Assay for Prostaglandin E2 (PGE2) Biomarker Activity (AID 2283082); conditions: primary human HUVEC with PBMC; actives raise or lower the signal;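 for AC50: secreted prostaglandin E2 measured by ELISA in LPS-stimulated co-culture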
How it was run: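 Endpoint derived from bidirectional curve fitting versus DMSO of ELISA-measured PGE2 in LPS-stimulated human primary vascular co-culture (HUVEC with PBMC) harvested at 24 h.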

[11] = read-out: Macrophage colony-stimulating factor (MCSF), CSF1 (gene 1435); test: BSK_LPS_MCSF: BioMAP Diversity Plus: LPS Assay for Macrophage colony-stimulating factor (MCSF) Biomarker Activity (AID 2283083); conditions: primary human HUVEC with PBMC; actives raise or lower the signal
How it was run: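 Bidirectional fit versus DMSO of ELISA-measured M-CSF in co-cultured human umbilical vein endothelial cells and PBMC, sampled 24 h after dosing.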

[12] = read-out: Tissue Factor, F3 (gene 2152); test: BSK_LPS_TissueFactor: BioMAP Diversity Plus: LPS Assay for Tissue Factor Biomarker Activity (AID 2283084); conditions: primary human HUVEC with PBMC; actives raise or lower the signal
How it was run: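 Read-out: CD142 ELISA, 24 h. System: LPS-driven human endothelial/PBMC co-culture. Analysis: up- or down-signal fitted against DMSO.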

[13] = read-out: Tumor necrosis factor (Homo sapiens) (UniProt P01375); test: BSK_LPS_TNFa: BioMAP Diversity Plus: LPS Assay for Tumour Necrosis Factor alpha (TNFa) Biomarker Activity (AID 2283085); conditions: primary human HUVEC with PBMC; actives raise or lower the signal
How it was run: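 Primary human vascular co-culture of HUVEC and PBMC; TNFa ELISA 24 h after treatment, analysed as increase or decrease relative to DMSO control.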

[14] = read-out: CD38, CD38 (gene 952); test: BSK_SAg_CD38: BioMAP Diversity Plus: SAg Assay for CD38 Biomarker Activity (AID 2283087); conditions: primary human HUVEC with PBMC; actives raise or lower the signal
How it was run: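 Fluorescence ELISA of cell-surface CD38 served as the read-out, with either increase or decrease fitted against DMSO controls. Cells were a human umbilical vein endothelium plus PBMC co-culture under SEB/TSST-1 stimulation, measured 24 h after dosing.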

[15] = read-out: CD40, CD40 (gene 958); test: BSK_SAg_CD40: BioMAP Diversity Plus: SAg Assay for CD40 Biomarker Activity (AID 2283088); conditions: primary human HUVEC with PBMC; actives raise or lower the signal
How it was run: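 Endpoint derived by fitting increases or decreases versus DMSO controls. CD40 is detected by fluorescence ELISA in a human vascular co-culture of endothelium and PBMC at 24 h.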

[16] = read-out: CD69, CD69 (gene 969); test: BSK_SAg_CD69: BioMAP Diversity Plus: SAg Assay for CD69 Biomarker Activity (AID 2283089); conditions: primary human HUVEC with PBMC; actives raise or lower the signal
How it was run: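 Values derive from bidirectional fitting relative to DMSO vehicle. Cells: umbilical vein endothelium plus peripheral blood mononuclear cells, treated 24 h before fluorescent ELISA for CD69.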

[17] = read-out: Monocyte Chemoattractant Protein-1 (MCP1), CCL2 (gene 6347); test: BSK_SAg_MCP1: BioMAP Diversity Plus: SAg Assay for Monocyte Chemoattractant Protein-1 (MCP1) Biomarker Activity (AID 2283090); conditions: primary human HUVEC with PBMC; actives raise or lower the signal
How it was run: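 MCP-1 levels in the endothelial–PBMC SAg co-culture were quantified by ELISA at 24 h post-dosing; both increases and decreases versus DMSO scored. Cytotoxicity monitored by SRB total protein in parallel cultures.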

[18] = read-out: C-C motif chemokine 2 (Homo sapiens) (UniProt P13500); test: BSK_KF3CT_MCP1: BioMAP Diversity Plus: KF3CT Assay for Monocyte Chemoattractant Protein 1 (MCP1/CCL2) Biomarker Activity (AID 2283073); conditions: primary human keratinocytes with fibroblasts; actives raise or lower the signal
How it was run: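 Biomarker MCP-1 is measured by ELISA in primary human keratinocytes co-cultured with foreskin fibroblasts, 24 h after chemical treatment; DMSO serves as the negative control and activity baseline.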

[19] = read-out: Vascular cell adhesion molecule 1 (VCAM1), VCAM1 (gene 7412); test: BSK_LPS_VCAM1: BioMAP Diversity Plus: LPS Assay for Vascular cell adhesion molecule 1 (VCAM1) Biomarker Activity (AID 2283086); conditions: primary human HUVEC with PBMC; actives raise or lower the signal
How it was run: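 Primary human vascular co-culture (umbilical vein endothelium plus PBMC) stimulated with LPS received chemical; 24 h later VCAM-1 was read by ELISA. Overt cytotoxicity was assessed by sulforhodamine B staining of parallel cultures at the same time point.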

Measured: AC50

Tumor necrosis factor (Homo sapiens), sequence (P01375 whole entry, looked up): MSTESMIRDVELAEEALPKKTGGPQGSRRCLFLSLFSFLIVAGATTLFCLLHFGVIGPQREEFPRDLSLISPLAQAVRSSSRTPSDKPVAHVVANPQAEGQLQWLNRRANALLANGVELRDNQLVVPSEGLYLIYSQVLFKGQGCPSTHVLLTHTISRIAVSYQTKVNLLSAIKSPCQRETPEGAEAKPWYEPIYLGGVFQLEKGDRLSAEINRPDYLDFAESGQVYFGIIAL
E-selectin (Homo sapiens), sequence (P16581 whole entry, looked up): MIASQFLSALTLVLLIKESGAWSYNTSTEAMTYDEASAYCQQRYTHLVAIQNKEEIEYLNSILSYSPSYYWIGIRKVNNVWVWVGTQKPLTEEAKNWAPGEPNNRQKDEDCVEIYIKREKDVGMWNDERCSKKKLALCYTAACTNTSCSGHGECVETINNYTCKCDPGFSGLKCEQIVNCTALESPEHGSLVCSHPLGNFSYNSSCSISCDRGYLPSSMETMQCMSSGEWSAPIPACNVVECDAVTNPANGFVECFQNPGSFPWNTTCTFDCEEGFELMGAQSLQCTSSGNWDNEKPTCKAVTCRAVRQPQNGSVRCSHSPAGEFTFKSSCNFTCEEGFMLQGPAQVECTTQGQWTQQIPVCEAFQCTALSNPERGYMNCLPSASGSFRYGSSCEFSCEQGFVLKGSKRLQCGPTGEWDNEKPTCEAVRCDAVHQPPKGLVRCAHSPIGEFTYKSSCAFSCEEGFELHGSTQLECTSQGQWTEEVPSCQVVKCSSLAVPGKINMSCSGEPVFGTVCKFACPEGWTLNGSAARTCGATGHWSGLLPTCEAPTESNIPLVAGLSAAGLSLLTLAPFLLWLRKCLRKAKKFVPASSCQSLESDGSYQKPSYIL

CCNC(=O)NC(=O)C(C#N)=NOC
not listed: [18] | [19]
inactive: all other assays above

CCOc1nc(F)cc2nc(S(=O)(=O)Nc3c(Cl)cccc3Cl)nn12
active: [5] 20 µM
not listed: [14] | [19]
inactive: all other assays above

CN=C=S
active: [15] 13.5 µM | [17] 20 µM
not listed: [14] | [19]
inactive: all other assays above

CC(C)Oc1cccc(NC(=O)c2ccccc2C(F)(F)F)c1
active: [7] 16.7 µM
not listed: [19]
inactive: all other assays above

CS(=O)(=O)c1ccc(C(=O)C2C(=O)CCCC2=O)c([N+](=O)[O-])c1
not listed: [14]
inactive: all other assays above

CN/C(=N\[N+](=O)[O-])NCc1cnc(Cl)s1
not listed: [14] | [19]
inactive: all other assays above

COP(=O)(OC)O/C(C)=C/C(=O)N(C)C
active: [10] 17.3 µM
not listed: [19]
inactive: all other assays above
